Results published in PubChem BioAssay (NCATS).
Results filed as inconclusive are left out. Entries that show only a call come without a potency. Calls of active or inactive are those of the source. Calls follow the shape of the dose curve; as a rule, active = well fitted inhibition curve with a large enough effect; inconclusive = small, poorly fitted or top-dose-only effect; inactive = flat fitted curve, though single readings scatter.

Experiments:
Assay in all cases: qHTS profiling for inhibitors of Plasmodium falciparum proliferation (AID 504749); also: nearly all actives have a fitted effect of over 60% in size
Details in all cases: P. falciparum in erythrocytes, SYBR Green DNA, 72 h; series mostly up to 28.7 µM
[1] = system: DFO2036
Summary of the method: (§1)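 Each compound contacts P. falciparum-infected red blood cells for 72 h at 37 C; lysis buffer (Tris, EDTA, saponin, Triton X, SYBR Green I) is added and fluorescence measured next morning; values normalized to controls.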

[2] = system: Dd2
Summary of the method: as §1

[3] = system: ECU
Summary of the method: as §1

[4] = system: FAB9
Summary of the method: as §1

[5] = system: GB4
Summary of the method: as §1

[6] = system: HB3
Summary of the method: as §1

[7] = system: DIV14
Summary of the method: as §1

[8] = system: DIV17
Summary of the method: as §1

[9] = system: DIV30
Summary of the method: as §1

[10] = system: ICS
Summary of the method: as §1
Potency is read from the fitted curve at half-maximal effect.

| Structure (SMILES) | Potency [1] | Potency [2] | Potency [3] | outcome [4] | Potency [5] | Potency [6] | Potency [7] | Potency [8] | Potency [9] | Potency [10] |
| --- | --- | --- | --- | --- | --- | --- | --- | --- | --- | --- |
| CC(C)CN(C[C@@H](O)[C@H](Cc1ccccc1)NC(=O)O[C@H]1CO[C@H]2OCC[C@H]21)S(=O)(=O)c1ccc(N)cc1 | inactive | inactive | inactive | inactive | inactive | inactive | – | – | – | – |
| O=C1C(CCC(O)c2ccc(F)cc2)C(c2ccc(O)cc2)N1c1ccc(F)cc1 (configuration not stated) | inactive | inactive | inactive | inactive | inactive | inactive | inactive | inactive | inactive | inactive |
| O=C(O)c1nc(=O)[nH]c(=O)[nH]1 | inactive | inactive | inactive | inactive | inactive | inactive | inactive | inactive | inactive | inactive |
| N#CC(c1ccc(Cl)cc1)c1c(Cl)cc(-n2ncc(=O)[nH]c2=O)cc1Cl (configuration not stated) | inactive | inactive | inactive | inactive | inactive | inactive | – | – | inactive | – |
| N#Cc1c(N(CC(=O)O)CC(=O)O)sc(C(=O)O)c1CC(=O)O | inactive | inactive | inactive | inactive | inactive | inactive | inactive | inactive | inactive | inactive |
| COc1ccnc(CS(=O)c2nc3ccc(OC(F)F)cc3[nH]2)c1OC (configuration not stated) | inactive | inactive | inactive | inactive | inactive | inactive | inactive | inactive | – | inactive |
| NS(=O)(=O)c1cc(Cl)c(Cl)c(S(N)(=O)=O)c1 | inactive | inactive | inactive | inactive | inactive | inactive | inactive | inactive | inactive | inactive |
| Fc1ccc(C(c2ccc(F)cc2)N2CCN(CC=Cc3ccccc3)CC2)cc1 | – | – | – | – | 16.9 µM (active) | – | 12 µM (active) | 13.5 µM (active) | 16.9 µM (active) | – |
| CN1CCN2c3ncccc3Cc3ccccc3C2C1 (configuration not stated) | inactive | – | inactive | inactive | – | inactive | – | – | inactive | 11.2 µM (active) |
| C=C1c2cccc(O)c2C(O)=C2C(=O)[C@@]3(O)C(O)=C(C(N)=O)C(=O)[C@@H](N(C)C)[C@@H]3[C@@H](O)[C@H]12 | inactive | 1.78 µM (active) | inactive | inactive | inactive | – | inactive | inactive | inactive | – |
| Clc1ccc(COC(Cn2ccnc2)c2ccc(Cl)cc2Cl)c(Cl)c1 (configuration not stated) | 3.16 µM (active) | – | 1.26 µM (active) | – | 5.1 µM (active) | 3.55 µM (active) | 2.28 µM (active) | 3.61 µM (active) | 5.73 µM (active) | 1 µM (active) |
| COc1c(C)c2c(c(O)c1CC=C(C)CCC(=O)OCCN1CCOCC1)C(=O)OC2 | 10 µM (active) | 11.2 µM (active) | 10 µM (active) | inactive | 6.75 µM (active) | – | 13.5 µM (active) | 15.1 µM (active) | 12 µM (active) | 7.94 µM (active) |
| CN1CC(=O)N2C(Cc3c([nH]c4ccccc34)[C@H]2c2ccc3c(c2)OCO3)C1=O (some centres not stated) | inactive | inactive | inactive | inactive | inactive | inactive | – | – | inactive | – |
| COc1cc2c(cc1OC)CC(=O)N(CCCN(C)C[C@H]1Cc3cc(OC)c(OC)cc31)CC2 | inactive | inactive | inactive | inactive | inactive | inactive | – | – | – | – |
| Cc1cc2nc3c(=O)[nH]c(=O)nc-3n(CC(O)C(O)C(O)CO)c2cc1C (configuration not stated) | inactive | inactive | inactive | inactive | – | inactive | – | – | inactive | inactive |
| CS(=O)(=O)c1ccc(C2=C(c3ccccc3)C(=O)OC2)cc1 | inactive | inactive | inactive | inactive | inactive | inactive | inactive | inactive | inactive | inactive |
